Assay outcomes as filed in PubChem BioAssay.
Compounds with a hit are over-represented: about 4.6% of the library has one in this group of screens.
D1 agonist: agonists of human D1 dopamine receptor | activation, % at 2 µM | HEK293 T-REx D1 cells, calcium flux, agonist mode | P21728 | 1% of 360,000 active
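Tetracycline-induced HEK293 TREx D1 cells, force-coupled to calcium signalling, were dye-loaded with a no-wash calcium kit. Compound was pin-added after a 10 s baseline. Fluorescence was read kinetically at 1 cycle/s for 180 s, with calcium rises flagged as agonism.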
D1 potentiator: potentiators of human D1 dopamine receptor. AID 504651. HEK293 TREx D1 cells, calcium flux, dopamine EC20 potentiation. 0.036% of 360,000 active. potentiation, % at 10 µM. P21728; in the data active means potentiation above about 30%
TRHR ag: activates the human TRH receptor; P34981; TRHR cells, calcium flux fluo-8, FDSS agonist mode; activation, % at 2 µM; 0.18% of 360,000 active; AID 493084
Target sequence (P34981 whole entry, looked up): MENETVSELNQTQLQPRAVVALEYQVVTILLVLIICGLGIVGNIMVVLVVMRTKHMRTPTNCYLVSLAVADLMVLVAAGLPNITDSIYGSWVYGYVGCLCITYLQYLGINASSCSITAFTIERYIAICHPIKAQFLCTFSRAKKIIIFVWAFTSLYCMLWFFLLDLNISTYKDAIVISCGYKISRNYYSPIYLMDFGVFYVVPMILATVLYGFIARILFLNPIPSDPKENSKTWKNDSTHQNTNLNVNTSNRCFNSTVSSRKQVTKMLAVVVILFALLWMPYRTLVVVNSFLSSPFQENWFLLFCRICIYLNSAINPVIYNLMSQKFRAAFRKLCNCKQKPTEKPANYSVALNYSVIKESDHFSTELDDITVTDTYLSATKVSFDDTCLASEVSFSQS
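Steps: seed TRHR cells overnight; add fluo-8 no-wash Ca dye, RT 30 min–1.5 h; record 10 s baseline; pin-transfer compounds; monitor fluorescence 1 cycle/s for the agonist window. Calcium increases flag candidate agonists.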
D1 antag: antagonists of human D1 dopamine receptor. P21728. HEK293 TREx D1 cells, calcium flux, dopamine EC80; hits give low values. activity change, negative = inhibition, % at 10 µM. 3.2% of 360,000 active. AID 504652; in the data active means activity change below about -30%
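Kinetic fluorescence of a calcium dye serves as the read-out. D1-expressing Hek293 Trex cells, induced overnight at 30 C, are exposed to compound for 180 s before an EC80 dopamine addition, then read 180 s further.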
TRHR PAM: allosteric enhancers of human TRH receptor; enhancement, % at 2 µM; 0.66% of 360,000 active; TRHR cells, fluo-8 calcium fluorescence, EC20 TRH enhancement; P34981; in the data active means enhancement above about 30%
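Enhancer read-out: after compound pinning and an initial kinetic agonist-mode read, an EC20 of TRH (10 nM final) was injected and fluo-8 calcium signal (Ex 480/Em 530) followed at 1 s/cycle for 100 cycles in TRHR-expressing cells.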
Of the large screens only hits and unclear results are named; the others gave an inactive call; ! = not confirmed by another sample. Unless noted, no stated cut-off is given here; in the data, active means activation above about 30%; inactive means the rest.

Cc1ccc(S(=O)(=O)N2CCOCC2)cc1NC(=O)COC(=O)Cn1c(C)csc1=O	D1 antag -30.6
Cc1oc(-c2ccccc2F)nc1Cn1c(SCc2ccccc2F)nc2ccncc21	none
CCOC(=O)c1cccc(NC(=O)/C=C/c2ccc([N+](=O)[O-])cc2)c1	D1 antag -44
Nc1nc(-c2ccccc2)c(-c2ccc([N+](=O)[O-])cc2)s1	D1 agonist 71
CC(C)CN(C(=O)COc1ccc(-c2nnco2)cc1)C1CCS(=O)(=O)C1 (configuration not stated)	D1 antag -47
Cc1ccccc1NS(=O)(=O)c1ccc(C(=O)N2CCC2)cc1	D1 antag -63
CC(=O)Nc1ccc(C(=O)CSc2nnc3cc(C)c4ccccc4n23)cc1	none
O=C(NCc1ccco1)c1csc2c1CCCCC2	D1 antag -32.7
O=C(c1cccs1)N1CCc2c([nH]c3ccccc23)C1c1ccccn1 (configuration not stated)	none
CC1=NN(c2ccccc2)C(=O)/C1=C\c1ccc(Br)s1	none
CCOc1ccccc1NC(=O)CSc1nc2c(oc3ccccc32)c(=O)n1-c1ccc(F)cc1	none
Oc1ccccc1-c1nc(NCc2ccco2)c2ccccc2n1	none
CCCN1C2CCCC1CC(NC(=O)c1ccccc1OCC)C2 (configuration not stated)	D1 antag -81.3
CC(C)C(=O)NC(C)C(c1cccs1)N1CCN(c2ccccc2)CC1 (configuration not stated)	none
COc1ccc2oc(-c3ccc(C)c(NC(=O)c4cccnc4)c3)nc2c1	none
Nc1cc(=O)nc(SCC(=O)Nc2ccc(F)cc2)n1-c1cccc(Cl)c1	none
CC1(C)NC(=O)N(CC(=O)N2CCCC(C(F)(F)F)C2)C1=O (configuration not stated)	none
OC(COc1ccccc1)CN1CCN(Cc2ccc3c(c2)OCO3)CC1 (configuration not stated)	none
COc1ccccc1N1CCN(Cc2cccc(OC)c2OC)CC1	D1 antag -41.8
CCOC(=O)c1c(C)[nH]c(CCC(=O)Nc2ccccc2C(=O)OC)c1C	none
O=C(NNC(=O)c1cccs1)c1ccc(F)cc1	TRHR PAM 36.3
Cc1c(NC(=O)CSc2nnnn2C)c(=O)n(-c2ccccc2)n1C	D1 antag -35
Cc1ccc(C(C)C)c(OCCCNCc2cccnc2)c1	none
COc1ccc(NC(=S)NC(=O)/C=C/c2ccccc2)cc1	none
CC(=O)Nc1cc(C(=O)N2CCOCC2)ccc1S(=O)(=O)c1ccc(C)cc1	D1 antag -31
COc1ccccc1N1CCN(c2ncnc3c2cnn3-c2ccc(C)cc2)CC1	none
CCOC(=O)C1CCCN(S(=O)(=O)Cc2ccccc2)C1 (configuration not stated)	D1 antag -64
COc1ccccc1-c1cc(C(=O)NC(C)c2ccccc2)no1 (configuration not stated)	D1 antag -42
CCOC(=O)C1CCN(C(=O)Cn2nc(CC)n3cccc3c2=O)CC1	none
COC(=O)c1ccc(C(=O)OC)c(NC(=O)c2ccc(-c3ccccc3)s2)c1	none
O=C(NCc1nnc(-c2nc3ccccc3[nH]2)o1)C1CCCCC1	none
CCNc1c2c3c(cccc3n(C)c1=O)C(=O)c1ccccc1-2	D1 agonist 373.1, TRHR ag 151.1
O=C(Nc1cccc2ccccc12)/C(=C/c1cccc([N+](=O)[O-])c1)NC(=O)c1cccs1	TRHR PAM 34
Fc1ccccc1SCc1nnc(-c2ccccc2Br)o1	D1 antag -66
CCOC(=O)C1CCN(c2nc3ccccc3nc2C(C#N)C(=O)NCCc2ccccc2)CC1 (configuration not stated)	D1 antag -30
CC(=O)N1CCCc2cc(S(=O)(=O)NCc3ccc(OC(C)C)cc3)ccc21	none
COc1ccc(C2=CC(=O)N(Nc3ccccc3)C2=O)cc1	none
Cc1cc(Cl)ccc1NC(=O)COC(=O)CCNS(=O)(=O)c1ccccc1	none
O=C(Cc1ccc(-c2ccccc2)cc1)Nc1ccccc1	D1 agonist 33
O=S(=O)(c1ccc2c(c1)OCCO2)N1CCC(n2cnc3cc(F)ccc32)CC1	D1 antag -46
N#Cc1nc(-c2ccco2)oc1N1CCCC1	none
COC(=O)c1c(C)sc(-c2c(-c3ccc(F)cc3)[nH]c3[nH]c(=O)[nH]c(=O)c23)c1O	D1 agonist 131, TRHR ag 56
Cc1ccc(C)c(OCCC(=O)OCC(=O)NC2CC2)c1	none
COc1ccc(/C=C(/NC(=O)/C=C/c2ccccc2)C(=O)O)cc1	TRHR PAM 34
CC(C)Cn1c(=O)c2sccc2n2c(CCCC(=O)N3CCN(c4ccc(F)cc4)CC3)nnc12	none
O=C(Nc1cc(Cl)cc(Cl)c1)c1coc(=O)c(Br)c1	D1 agonist 37, D1 antag -46
O=C1c2ccccc2C(=O)N1CCN1CCCCC1	none
Cc1cc(N/N=C/c2ccc([N+](=O)[O-])o2)nc2ccccc12	D1 agonist 47.8
COc1ccc(CNc2nc(-c3ccc(OC)cc3)cc(C(F)(F)F)n2)cc1	none
CCOC(=O)COc1ccc(S(=O)(=O)Nc2ccc(C)cc2)cc1	D1 agonist 45
Cc1c(NC(=O)c2cc([N+](=O)[O-])ccc2N2CCOCC2)cccc1-c1nc2ccccc2o1	none
Cc1cc(C)nc(OC(=O)c2c(Cl)cc(Cl)cc2Cl)n1	TRHR PAM 30
CCOc1ccc(C(=O)N2CCc3ccccc32)cc1	none
CCCCCC[n+]1c(-c2ccccc2)csc1Nc1ccccc1	D1 antag -82.2
CN(C)c1ccc(NC(=O)CCSc2nc(-c3ccco3)cc(C(F)(F)F)n2)cc1	D1 antag -33
O=C(N=c1ccn(-c2nc3ccccc3nc2NS(=O)(=O)c2ccc(Cl)cc2)cc1)c1cccs1	none
COc1ccc(O)c(C(=O)c2cnc3onc(C)c3c2)c1	D1 antag -39
Nc1nc(-c2ccccc2)c(-c2ccccc2)s1	none
C=CCn1c(SCc2c(F)c(F)c(F)c(F)c2F)nc(O)cc1=O	D1 agonist 33.0
COc1cccc(Cn2c(=O)n(-c3ccccc3C)c(=O)c3c2c2cc(C)ccc2n3C)c1	none
CC1CN(C(=O)N2CCC(C(=O)NCCC3=CCCCC3)CC2)c2cc(Cl)ccc2O1 (configuration not stated)	none
COc1ccc(C(=O)c2oc3ccccc3c2NC(=O)COc2ccc(C)cc2)cc1	none
O=C(Nc1nnc(N2CCCCCC2)s1)c1cc(-c2ccc(Br)cc2)on1	D1 antag -48
